According to paper PMC4552634, “A New Set of Chemical Starting Points with Plasmodium falciparum Transmission-Blocking Potential for Antimalarial Drug Discovery” (PLoS ONE, 2015):
The whole screen tested about 13,000 compounds, of which about 3,200 (25%) showed an effect of 50% or more. This is one part of the list.

Each compound was assayed on P. falciparum stage V gametocytes. Conditions: 48 h, 5 µM; inhibitor.
Set-up: BacTiter-Glo ATP luminescence viability of purified stage V gametocytes in 384-well plates, per cent inhibition versus DMSO

Row | SMILES | % Inhibition
1 | CC1(C)C(=O)Nc2ccccc2N1C(=O)CN1CCN(c2ccccc2O)CC1 [TCMDC-124856] | -25.41%
2 | CN(CCCNCc1ccc2ccccc2c1)CCCNCc1ccc2ccccc2c1 [TCMDC-137908] | 106.3%
3 | O=C(Nc1ccc(S(=O)(=O)N2CCCCCC2)cc1)c1cc(-c2ccccc2O)n[nH]1 [TCMDC-125203] | -36.28%
4 | Cc1cccc(C=NNc2cc(C)nc3ccc(F)cc23)n1 [TCMDC-142019] | -41.63%
5 | CN(C)c1ccc(C=C2SC(=O)NC2=Nc2ccccc2)cc1 [TCMDC-123738] | 34.75%
6 | O=C(c1cc2cccc([N+](=O)[O-])c2[nH]1)N1CCC(CCN2CCC(c3c[nH]c4ccccc34)CC2)CC1 [TCMDC-139880] | 92.61%
7 | Cc1cc(N2CCOCC2)nc(Nc2ccc(NC(=O)c3cccc4ccccc34)cc2)n1 [TCMDC-124962] | 3.103%
8 | CN(C)C(=O)CC(=O)NCc1cccc(Cl)c1 [TCMDC-131747] | 5.736%
9 | O=[N+]([O-])c1cccc(Nc2cncc(-c3ccc(CO)cc3)c2)c1 [TCMDC-136670] | 46.28%
10 | CN(C)CCNCc1ccc(-c2cccc(-c3nc4ccccc4[nH]3)c2)cc1 [TCMDC-132539] | 20.35%
11 | CCC[C@@H]([C@@H](CC(C)C)C(=O)N[C@@H](CCCCNC(=O)c1ccccn1)C(=O)Nc1nccs1)N(O)C=O [TCMDC-137550] | 43.83%
12 | CCN1CCN(Cc2c(O)ccc3c(=O)c(Oc4cc(C)cc(C)c4)c(C(F)(F)F)oc23)CC1 [TCMDC-125696] | 11.78%
13 | Cc1cc(N[C@@H](CC(C)C)C(=O)NCCCOC(C)C)nc(NCCc2ccc(F)cc2)n1 [TCMDC-134868] | 54.17%
14 | C#C[C@H]1O[C@@H](n2cnc3c(Nc4cc(Br)cc(C(F)(F)F)c4)ncnc32)[C@H](O)[C@@H]1O [TCMDC-135185] | 10.32%
15 | CC(C)N1CCC(N(Cc2ccc(-c3ccc(C(F)(F)F)cc3)cc2)C(=O)Cn2c(CCc3cccc(F)c3F)cc(=O)c3ccccc32)CC1 [TCMDC-141141] | 111.4%
16 | Fc1ccc2nc(-c3ccc(-c4ccc(CN5CCN(CCN6CCOCC6)CC5)cc4)cc3)[nH]c2c1 [TCMDC-133926] | -0.4105%
17 | CC(CCc1ccccc1)NCC(O)c1ccc2c3c(cccc13)S(=O)(=O)N2C (stereo not drawn) [TCMDC-131253] | 8.689%
18 | O=C(/C=C/c1ccccc1Cl)NC1CCC(CN2C3CCC2CC(c2c[nH]c4ccccc24)C3)CC1 (stereo not drawn) [TCMDC-139931] | 92.87%
19 | CCC[C@@H]([C@@H](CC1CCCCC1)C(=O)N[C@H](C(=O)Nc1ccccn1)[C@H](C)CC)N(O)C=O [TCMDC-138122] | -1.104%
20 | CC(CN1CCN(C)CC1)C(=O)Nc1cccc(-c2ccc(-c3nc4ccc(F)cc4[nH]3)cc2)c1 (stereo not drawn) [TCMDC-137146] | 77.49%
21 | N#Cc1ccc(-c2ccc(OCC(O)CN3CCCN(C(=O)C(c4ccc5c(c4)OCO5)N4CCN(C/C=C/c5ccccc5)CC4)CC3)cc2)cc1 (stereo not drawn) [TCMDC-141496] | 18.87%

Row | SMILES | % Inhibition
22 | CCCc1ccc(NC(=O)c2cccc(CN3CCCN(Cc4cccc(C#N)c4)CC3)c2)cc1 [TCMDC-135977] | -19.91%
23 | COc1cc2nc(Nc3ccc(Oc4ccccc4)cc3)nc(Nc3ccc(Oc4ccccc4)cc3)c2cc1OC [TCMDC-138238] | -17.62%
24 | COc1ccc(NC(=O)/C=C/c2ccccc2Cl)cc1OCCN1CCN(c2ccncc2)CC1 [TCMDC-140732] | 4.813%
25 | O=C(NCc1ccc(F)cc1)Nc1ccc(-c2cccc(-c3nc4ccc(F)cc4[nH]3)c2)cc1 [TCMDC-133304] | -35.38%
26 | CCCN(CCC)CC(O)COc1ccccc1C(=O)Nc1ccccc1 (stereo not drawn) [TCMDC-125708] | -0.1626%
27 | NCCNc1ccc([N+](=O)[O-])cc1C(=O)Nc1cccc(Cl)c1 [TCMDC-123690] | 33.32%
28 | CN(C)C(CNC(=O)c1cc(-c2ccncc2)c(-c2ccc(Cl)c(O)c2)o1)c1ccccc1 (stereo not drawn) [TCMDC-135438] | -15.77%
29 | O=C(NC1CCN(Cc2ccc(Cl)cc2)CC1)c1cn(-c2ccccc2)nc1-c1cccnc1 [TCMDC-125254] | -34.02%
30 | O=C(Nc1ccc(OC2CCN(Cc3ccccc3)CC2)c(Cl)c1)c1ccc(F)cc1 [TCMDC-133967] | 19.46%
31 | CN1CCN(CCCN(Cc2cccc(-c3ccc(CNC4CCCC4)cc3)c2)C(=O)CCC2CCCC2)CC1 [TCMDC-140750] | 98.64%
32 | O=C(/C=C/c1ccc(Cl)c(Cl)c1)NC1CCN(CCNC(=O)c2cccc(Cl)c2)CC1 [TCMDC-141950] | -32.49%
33 | O=C(Nc1ccc2nccc(N3CCN4CCC[C@H]4C3)c2c1)c1ccc(Cl)c(Cl)c1 [TCMDC-139628] | 19.58%
34 | C=CCOC(=O)N1CCC(CNCc2cccc(-c3cccc(-c4nc5cc(F)ccc5[nH]4)c3)c2)C1.O=C(O)C(F)(F)F (stereo not drawn) [TCMDC-133045] | -22.96%
35 | Oc1ccc2[nH]c(-c3ccc(F)cc3F)nc2c1CN1CCC(O)(c2ccccc2)CC1 [TCMDC-136532] | -67.95%
36 | COCCNCc1cccc(-c2ccccc2CN(C(=O)c2ccc3c(c2)OCO3)c2ccc(OC)cc2)c1 [TCMDC-140571] | 88.17%
37 | CN(Cc1ccc(-c2ccc(C(F)(F)F)cc2)cc1)C(=O)Cn1c(CCc2cccc(F)c2F)cc(=O)c2ccc(OCC3CCCN3C)cc21 (stereo not drawn) [TCMDC-141405] | 117.2%
38 | Cc1oc(-c2ccc(Cl)cc2)cc1C(=O)NCCC1CCN(CCCCCNC(=O)/C=C/c2ccc(Cl)c(Cl)c2)CC1 [TCMDC-140009] | 105.7%
39 | CN(CCCCCNC(=O)/C=C/c1ccc(Cl)c(Cl)c1)CCCCc1c[nH]c2ccccc12 [TCMDC-139328] | -28.14%
40 | CCCCCCCN1CCC(CC(=O)Nc2ccnc3ccc(OC)cc23)CC1 [TCMDC-139181] | 71.31%
41 | OCCN1CCN(c2ccc(Nc3ccnc4cc5ccccc5cc34)cc2)CC1 [TCMDC-123915] | 73.35%
42 | CCCc1cc(N2CCC(c3ccccc3)(N3CCCCC3)CC2)nc(Nc2ccc(OC)cc2)n1 [TCMDC-132389] | -43.67%
